High-throughput results from PubChem.
Only some compounds are listed: those with a hit (about 4.7% of all), similar ones and a draw of the others.
Pyk2 oligo antag: blocks oligomerization of human Pyk2 in cells | Q293 cells, Pyk2 FERM NanoBiT luminescence; active compounds read low | Q14289 | 0.83% of 99,000 active | z-score (the deposit names both 25 µM and 10 µM);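 active means Z-score of -3 or lower, scaled per plate to the spread of control and sample wells; inactive means z-score above -3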;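 further: negative z-score means lost luminescence so less FERM oligomerization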
sdo1 growth: restores growth of sdo1-depleted yeast; S. cerevisiae sdo1-depleted JHY4D growth rescue, OD600 30 h; active compounds read high; pdr5 snq2 efflux-pump mutant strain; z-score at 10 µM; 0.21% of 140,000 active;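 active means z-score above 3 at both the 24 hr and the 30 hr optical density reads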;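 further: z-score against mean and SD of all compound wells on the same plate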
PLK1 kinase inh: inhibitors of human PLK1 kinase; 0.53% of 97,000 active; inhibition, % at 10 µM; P53350; recombinant PLK1 kinase, TR-FRET peptide phosphorylation;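 active means inhibition of 50% or more in the single-concentration screen; inactive means inhibition below 50%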;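 further: 0% = DMSO max control and 100% = H-89 dihydrochloride min control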
Cav3 T inh: blocks human Cav3.2 T-type calcium channel; 4% of 100,000 active; O95180; Cav3.2-expressing cells, Fluo-4 calcium fluorescence FDSS; active compounds read low; B-score at 10 µM;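 active means single-dose well whose peak fluorescence ratio is a statistical outlier from its plate by either plate-standardised score or position-corrected B-score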
PLK1 PBD inh: Plk1 (human) PBD binding inhibition; Plk1 PBD phosphopeptide binding, fluorescence polarization; 0.13% of 97,000 active; inhibition, %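 (tested at about 20 µM)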; P53350; in the data active means inhibition above about 34%, passing the limit was not always enough
hDAT+cocaine: human DAT dopamine uptake with cocaine, either direction. Q01959. LLC-PK1 hDAT cells, [14C]-dopamine uptake with cocaine IC80; actives deviate in either direction. B-score at 10 µM. 1.3% of 110,000 active. AID 449768;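 active means Z score or B-score, a plate-position-corrected score, falls beyond the plate's 99.7% confidence bounds, in either direction; inactive means both scores lie inside the 99.7% bounds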;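 further: scored against the spread of the other compound wells on the same plate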
An asterisk follows results filed as active; · = not tested or not shown.

SMILES	Pyk2 oligo antag	sdo1 growth	PLK1 kinase inh	Cav3 T inh	PLK1 PBD inh	hDAT+cocaine
Cn1cc(C(=O)c2ccccc2)cc1-c1nc2ccccc2n1C	-0.05	-1.9	-13	-0.22	-14	2.6*
Cc1cccc(N2CCN(C(=O)CCCOc3ccccc3)CC2)c1C	-0.91	-2.3	-3	-7.7*	-9	1
CCCCC1=CC2=CC(=O)C(C)(OC(=O)CC)C(=O)C2=CN1c1ccccc1 (stereo not given)	·	·	·	-0.46	·	-2.9*
CCOC(=O)c1cnc(SCc2ccccc2)nc1N	-2.4	0.15	-10	-0.44	3	-0.95
Cc1ccc(NC(=O)c2cc(S(=O)(=O)N3CCCCC3)cs2)cc1	-0.63	-0.75	-9	-4.8*	4	-0.0065
COC(=O)c1sccc1NC(=O)CSc1cc(Cl)ccc1Cl	-0.33	-0.45	-9	·	-6	-0.67
O=C(O)c1ccc(-n2nnnc2SCc2ccccc2F)cc1	·	1.3	59*	-4.1*	29	0.006
O=C(OCCN1C(=O)c2cccc3c(N4CCOCC4)ccc(c23)C1=O)c1ccccc1Cl	·	-0.39	·	·	·	·
CCCCCC(=O)NC(NC(=S)NC1CCS(=O)(=O)C1)C(Cl)(Cl)Cl (stereo not given)	-0.33	1.4	-15	1.6	20	-3*
CC1(C)CC(=O)C2=C(C1)c1c(ccc3ccccc13)NC2c1ccc(Br)o1 (stereo not given)	0.55	-2.1	-5	-1.4	-9	0.24
O=c1c2ccccc2nc(SCc2nc3ccccc3s2)n1Cc1ccco1	1.4	-1.6	5	-1.7	16	-0.49
Cn1c(NCc2cc(Br)ccc2O)nc2ccccc21	-1.7	0.63	-14	-0.8	9	-0.18
CCN(CC)C(=O)N1c2ccccc2C=Cc2ccccc21	-1.2	-0.35	-10	-8.6*	12	-0.59
Clc1ccccc1-c1nnn(Cc2ccc(-c3nn[nH]n3)cc2)n1	-0.5	0.07	-14	-4.9*	3	0.25
Cc1ccc(Cn2c(C(CO)Nc3nc(-c4ccc(F)cc4)cs3)nc3ccccc32)cc1 (stereo not given)	·	·	·	-0.59	·	1.6
CCN(CC)C(=O)/C(=C\c1ccc(Br)cc1)NC(=O)c1ccccc1OC	-0.69	-1.7	-2	-1.3	-17	15*
C=CCN(c1cccc(C(F)(F)F)c1)S(=O)(=O)c1cccc(C(=O)OCC(=O)Nc2ccccc2)c1	·	0.3	·	·	·	·
O=C(NCCN1CCCC1)c1ccc2c(=O)n(CCc3ccccc3)c(=O)[nH]c2c1	-0.49	0.15	-1	0.47	-25	-8.2*
CCOC(=O)c1nnn(-c2nc(N3CCCC3)nc(N3CCCC3)n2)c1-c1ccccc1	1.1	-0.35	-8	·	-9	·
CCN(CC)c1ccc(C(=O)NC(=S)Nc2cc(S(=O)(=O)N3CCOCC3)ccc2-n2cncn2)cc1	·	2.5	·	·	·	·
O=C(Nc1ccccc1C(=O)O)c1ccc(Br)o1	-0.23	0.74	-5	·	-7	-0.011
Nc1nc(SCC(=O)Nc2ccccc2Sc2ccc(Cl)cc2)n[nH]1	-0.21	0.22	0	-5.9*	12	-0.68
CCN(Cc1ccccc1)S(=O)(=O)c1ccc(S(=O)(=O)N(Cc2cccc(OC)c2)CC2CCCO2)cc1 (stereo not given)	0.29	-0.74	-19	-6.7*	-1	-0.012
COc1cccc(N/C(SCc2ccccc2F)=C(/C#N)C(=O)NCc2cccs2)c1	-0.59	0.52	·	·	·	·
Cc1ccc(-c2csc(NC(=O)c3cccc(N4C(=O)CCC4=O)c3)n2)o1	·	-0.91	67*	-5.2*	9	1.9
SMILES	Pyk2 oligo antag	sdo1 growth	PLK1 kinase inh	Cav3 T inh	PLK1 PBD inh	hDAT+cocaine
CC(C)(C)N1CC(c2nc3ccccc3n2CCOc2ccccc2)CC1=O (stereo not given)	-0.67	-0.46	3	-3.9*	-3	1.2
Nc1c(C(=O)C2CC2)sc2nc(-c3cccs3)cc(C(F)(F)F)c12	0.63	0.04	-30	-7.9*	-10	-0.56
O=C(O)CCc1nc(-c2ccccc2)no1	0.94	1.6	-11	-0.56	-12	-0.13
Cc1cccc(COCC(Cc2ccccc2)N2CCN(C(=O)c3cc(Cl)cc(Cl)c3)CCC2=O)c1 (stereo not given)	·	-0.41	·	-3.4*	·	0.16
CCc1cccc(C)c1NC(=O)CN(C)Cc1ccccc1F	·	-1.2	·	·	·	·
COc1ccc(-c2csc(NC(=O)C3COc4ccccc4O3)n2)cc1OC (stereo not given)	·	·	·	-2.3	·	-0.42
O=C(Nc1ccc(F)cc1)C1C(c2ccccc2)C1(Cl)Cl (stereo not given)	·	-0.81	·	·	·	·
Cc1cccc(C)c1NC(=O)COc1ccc2c(C)c(Cc3ccccc3)c(=O)oc2c1	·	-0.46	·	·	·	·
Cc1cc(C)c2c(-n3cccc3)c(C(=O)NNS(=O)(=O)c3ccccc3)sc2n1	-0.43	-1.9	-8	-1.5	12	0.73
Cc1ccc(-c2csc(NC(=O)CSc3nc(C)cc(=O)[nH]3)n2)cc1	·	0.55	-6	0.47	-2	2.3*
CC(C)c1ccc(CN(C(=O)C2COc3ccccc3O2)C2CCS(=O)(=O)C2)cc1 (stereo not given)	0.11	-1.9	-1	-4.4*	-13	0.034
CCn1c(N2CCN(CC(=O)c3ccc(OC)cc3)CC2)nc2ccccc21	-0.41	0.12	-10	2.9	-6	-7.6*
CCN(CC)C(=O)CNc1ccc(C(F)(F)F)cc1[N+](=O)[O-]	·	0.39	·	·	·	·
COc1cccc(NC(=O)CSc2nnc(-c3ccoc3C)n2-c2ccccc2)c1	·	-0.54	-9	-6.2*	-12	-0.069
Cn1c(=O)c2c(nc(SCCCC#N)n2Cc2c(F)cccc2Cl)n(C)c1=O	·	0.55	5	0.35	-36	0.1
CCN1CCN(CCCNC(=O)C2c3ccccc3C(=O)N(C)C2c2ccc(OC)cc2)CC1 (stereo not given)	6.4	0.05	-3	-5.6*	-7	-1.4
C=CCn1c(SCc2c(C)noc2C)nc2sc3c(c2c1=O)CCCC3	0.52	-0.8	-13	-3.8*	-10	0.15
COc1ccc(-c2c3c(nc4sc5c(Cl)nc(C)nc5c24)CCC3)cc1	0.53	-0.46	-15	3.7*	-1	-0.78
COc1ccc(C(=O)NCC(c2cccnc2)N2CCN(c3ccc(F)cc3)CC2)cc1OC (stereo not given)	·	0.35	-13	-0.14	12	0.055
Cn1c(=O)c2c(nc(NCc3ccc4c(c3)OCO4)n2Cc2ccc(F)cc2)n(C)c1=O	-2.9	-1.1	4	-4.3*	-21	-1
O=C(O)c1ccc(N=NN2CCCCCC2)cc1	·	1.1	·	·	·	·
COc1ccc(C2Cc3ccccc3C(=O)O2)cc1 (stereo not given)	·	-0.29	·	·	·	·
